Reference: PubChem BioAssay (NCATS)
Where “and” joins values, the source holds several entries; their conditions need not be identical. Equal values may be shown once. Records with an inconclusive call do not appear. Entries that show only a call come without a potency. Calls of active or inactive are those of the source. Unless noted, calls come from the whole dose curve; as a rule, active = well fitted inhibition curve with a large enough effect; inconclusive = small, poorly fitted or top-dose-only effect; inactive = flat fitted curve, though single readings scatter. Where a SMILES comes first, the peptide text is derived from it. [ ]: non-standard residue; d: D form. pGlu = O=C1CC[C@@H](C(=O)O)N1; Thz = O=C(O)[C@@H]1CSCN1

Assays:
[1] = qHTS drug screen for cell cycle checkpoint inhibitors in PARPi-resistant BRCA-mutant ovarian cancer cell lines. (AID 1963452; calls by dose curve); settings: PEO1/OlaR viability, CellTiter-Glo luminescence, 96 h, stronger effect = lower value
Outline: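 PEO1, PEO4 and PEO1/OlaR ovarian cancer cells, 600 per well, exposed 96 h at 37C to a dilution series. Viability read by CellTiter-Glo luminescence, normalized to DMSO and empty wells; activity summarized as Z-AUC.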

[2] = qHTS profiling for inhibitors of Plasmodium falciparum proliferation (AID 504749); note: nearly all actives have a fitted effect of over 60% in size; settings: P. falciparum in erythrocytes, SYBR Green DNA, 72 h
Outline: (§1)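 Readout was DNA-dye fluorescence from lysed cultures, ex 485/em 535 nm. Parasitized red cells had grown 72 h with compound; data scaled between 0.29 uM artemisinin and DMSO wells and corrected using vehicle-only plates.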

3D7 = assay: as above; settings: P. falciparum in erythrocytes, SYBR Green DNA, 72 h; series mostly up to 28.7 µM
Outline: as §1

AA1029 = assay: as above; settings: P. falciparum in erythrocytes, SYBR Green DNA, 72 h; series mostly up to 28.7 µM
Outline: as §1

AS120 = assay: as above; settings: P. falciparum in erythrocytes, SYBR Green DNA, 72 h; series mostly up to 28.7 µM
Outline: as §1

ATS189 = assay: as above; settings: P. falciparum in erythrocytes, SYBR Green DNA, 72 h; series mostly up to 28.7 µM
Outline: as §1

ATS95 = assay: as above; settings: P. falciparum in erythrocytes, SYBR Green DNA, 72 h; series mostly up to 28.7 µM
Outline: as §1

C2A = assay: as above; settings: P. falciparum in erythrocytes, SYBR Green DNA, 72 h; series mostly up to 28.7 µM
Outline: as §1

CP185 = assay: as above; settings: P. falciparum in erythrocytes, SYBR Green DNA, 72 h; series mostly up to 28.7 µM
Outline: as §1

CP191 = assay: as above; settings: P. falciparum in erythrocytes, SYBR Green DNA, 72 h; series mostly up to 28.7 µM
Outline: as §1

CP192 = assay: as above; settings: P. falciparum in erythrocytes, SYBR Green DNA, 72 h; series mostly up to 28.7 µM
Outline: as §1

CP194 = assay: as above; settings: P. falciparum in erythrocytes, SYBR Green DNA, 72 h; series mostly up to 28.7 µM
Outline: as §1

CP201 = assay: as above; settings: P. falciparum in erythrocytes, SYBR Green DNA, 72 h; series mostly up to 28.7 µM
Outline: as §1

CP211 = assay: as above; settings: P. falciparum in erythrocytes, SYBR Green DNA, 72 h; series mostly up to 28.7 µM
Outline: as §1

7G8 = assay: as above; settings: P. falciparum in erythrocytes, SYBR Green DNA, 72 h; series mostly up to 28.7 µM
Outline: as §1

CP203 = assay: as above; settings: P. falciparum in erythrocytes, SYBR Green DNA, 72 h; series mostly up to 28.7 µM
Outline: as §1

[3] = measured here: PEO1 parental Z-AUC
[4] = at 28.7 µM (top of the series), parasite line A
[5] = at 28.7 µM (top of the series), parasite line B

COc1ccc(/C=C/C(=O)Nc2ccccc2C(=O)O)cc1OC
Z-AUC [1]: 1.02 (inactive)
Z-AUC [1, 3]: 1.51
Z-AUC ([1]; measured here: PEO4 Z-AUC): 0.971
activity, negative = inhibition [2, 4]: 3.65% (inactive)
activity, negative = inhibition [2, 5]: -0.207% (inactive)
Potency (3D7): inactive
Potency (AA1029): inactive
Potency (AS120): inactive
Potency (ATS189): inactive
Potency (ATS95): inactive
Potency (C2A): inactive
Potency (CP185): inactive
Potency (CP191): inactive
Potency (CP192): inactive
Potency (CP194): inactive
Potency (CP201): inactive
Potency (CP211): inactive

Cc1ccc(C(=O)c2ccc(CC(=O)O)n2C)cc1
activity, negative = inhibition ([2]; at 12.8 µM (top of the series), parasite line A): -5.58% (inactive)
activity, negative = inhibition ([2]; at 12.8 µM (top of the series), parasite line B): 10.6% (inactive)
Potency (3D7): inactive
Potency (7G8): inactive
Potency (AA1029): inactive
Potency (AS120): inactive
Potency (ATS189): inactive
Potency (ATS95): inactive
Potency (C2A): inactive
Potency (CP185): inactive
Potency (CP191): inactive
Potency (CP192): inactive
Potency (CP194): inactive
Potency (CP201): inactive
Potency (CP203): inactive
Potency (CP211): inactive

CCNC(=O)[C@H]1O[C@@H](n2cnc3c(N)nc(NCCc4ccc(CCC(=O)O)cc4)nc32)[C@H](O)[C@@H]1O
Z-AUC [1]: 1.44 (inactive)
Z-AUC [1, 3]: 0.917
Z-AUC ([1]; measured here: PEO4 Z-AUC): 1.15

CC1OC1P(=O)(O)O (stereo not given)
activity, negative = inhibition [2, 4]: -11.9% (inactive)
activity, negative = inhibition [2, 5]: 1.11% (inactive)
Potency (3D7): inactive
Potency (7G8): inactive
Potency (AA1029): inactive
Potency (AS120): inactive
Potency (ATS189): inactive
Potency (ATS95): inactive
Potency (C2A): inactive
Potency (CP185): inactive
Potency (CP191): inactive
Potency (CP192): inactive
Potency (CP194): inactive
Potency (CP201): inactive
Potency (CP211): inactive

CCOC(=O)c1ccccc1O
activity, negative = inhibition [2, 4]: 4.06% (inactive)
activity, negative = inhibition [2, 5]: 15.6% (inactive)
Potency (3D7): inactive
Potency (7G8): inactive
Potency (AA1029): inactive
Potency (AS120): inactive
Potency (ATS189): inactive
Potency (ATS95): inactive
Potency (C2A): inactive
Potency (CP185): inactive
Potency (CP191): inactive
Potency (CP192): inactive
Potency (CP194): inactive
Potency (CP201): inactive
Potency (CP203): inactive
Potency (CP211): inactive

Cc1ccc(O)c(-n2nc3ccccc3n2)c1
activity, negative = inhibition [2, 4]: 4.17% (inactive)
activity, negative = inhibition [2, 5]: 15.3% (inactive)
Potency (3D7): inactive
Potency (7G8): inactive
Potency (AA1029): inactive
Potency (AS120): inactive
Potency (ATS189): inactive
Potency (ATS95): inactive
Potency (C2A): inactive
Potency (CP185): inactive
Potency (CP191): inactive
Potency (CP192): inactive
Potency (CP194): inactive
Potency (CP201): inactive
Potency (CP211): inactive

C=CCCCCCCCCC(=O)O
activity, negative = inhibition [2, 4]: 5.45% (inactive)
activity, negative = inhibition [2, 5]: 15% (inactive)
Potency (3D7): inactive
Potency (7G8): inactive
Potency (AA1029): inactive
Potency (AS120): inactive
Potency (ATS189): inactive
Potency (ATS95): inactive
Potency (C2A): inactive
Potency (CP185): inactive
Potency (CP191): inactive
Potency (CP192): inactive
Potency (CP194): inactive
Potency (CP201): inactive
Potency (CP203): inactive
Potency (CP211): inactive

Nc1c(CC(=O)O)cccc1C(=O)c1ccc(Br)cc1
activity, negative = inhibition [2, 4]: 12.5% (inactive)
activity, negative = inhibition [2, 5]: 11.2% (inactive)
Potency (3D7): inactive
Potency (7G8): inactive
Potency (AA1029): inactive
Potency (AS120): inactive
Potency (ATS189): inactive
Potency (ATS95): inactive
Potency (C2A): inactive
Potency (CP185): inactive
Potency (CP191): inactive
Potency (CP192): inactive
Potency (CP194): inactive
Potency (CP201): inactive
Potency (CP211): inactive

O=C(Nc1ccc(C(=O)O)c(O)c1)c1ccccc1
activity, negative = inhibition [2, 4]: -20.7% (inactive)
activity, negative = inhibition [2, 5]: -1.01% (inactive)
Potency (3D7): inactive
Potency (7G8): inactive
Potency (AA1029): inactive
Potency (AS120): inactive
Potency (ATS189): inactive
Potency (ATS95): inactive
Potency (C2A): inactive
Potency (CP185): inactive
Potency (CP191): inactive
Potency (CP192): inactive
Potency (CP194): inactive
Potency (CP201): inactive
Potency (CP203): inactive
Potency (CP211): inactive

Cc1ccccc1CNc1ncnc2c1ncn2C1OC(CO)C(O)C1O (stereo not given)
activity, negative = inhibition [2, 4]: 17.8% (inactive)
activity, negative = inhibition [2, 5]: -2% (inactive)
Potency (3D7): inactive
Potency (7G8): inactive
Potency (AA1029): inactive
Potency (AS120): inactive
Potency (ATS189): inactive
Potency (ATS95): inactive
Potency (C2A): inactive
Potency (CP185): inactive
Potency (CP191): inactive
Potency (CP192): inactive
Potency (CP194): inactive
Potency (CP201): inactive
Potency (CP211): inactive

c1ccc2sc(SSc3nc4ccccc4s3)nc2c1
activity, negative = inhibition [2, 4]: 6.98% (inactive)
activity, negative = inhibition [2, 5]: -5.71% (inactive)
Potency (3D7): inactive
Potency (7G8): inactive
Potency (AA1029): inactive
Potency (AS120): inactive
Potency (ATS189): inactive
Potency (ATS95): inactive
Potency (C2A): inactive
Potency (CP185): inactive
Potency (CP191): inactive
Potency (CP192): inactive
Potency (CP194): inactive
Potency (CP201): inactive
Potency (CP211): inactive

O=C(O)/C=C/C(O)c1ccc(Cl)cc1 (stereo not given)
activity, negative = inhibition [2, 4]: 0.108% (inactive)
activity, negative = inhibition [2, 5]: 10.3% (inactive)
Potency (3D7): inactive
Potency (7G8): inactive
Potency (AA1029): inactive
Potency (AS120): inactive
Potency (ATS189): inactive
Potency (ATS95): inactive
Potency (C2A): inactive
Potency (CP185): inactive
Potency (CP191): inactive
Potency (CP192): inactive
Potency (CP194): inactive
Potency (CP201): inactive
Potency (CP211): inactive

O=C1CC[C@@H](C(=O)N2CSC[C@H]2C(=O)O)N1 ([pGlu]-[Thz]-OH)
activity, negative = inhibition [2, 4]: 14.8% (inactive)
activity, negative = inhibition [2, 5]: 2.84% (inactive)
Potency (3D7): inactive
Potency (7G8): inactive
Potency (AA1029): inactive
Potency (AS120): inactive
Potency (ATS189): inactive
Potency (ATS95): inactive
Potency (C2A): inactive
Potency (CP185): inactive
Potency (CP191): inactive
Potency (CP192): inactive
Potency (CP194): inactive
Potency (CP201): inactive
Potency (CP211): inactive

O=C(O)COc1ccc(C(=O)c2cccs2)c(Cl)c1Cl
activity, negative = inhibition [2, 4]: 17.6% (inactive) and 6.75% (inactive)
activity, negative = inhibition [2, 5]: 6.94% (inactive) and 2.12% (inactive)
Potency (3D7): inactive
Potency (7G8): inactive
Potency (AA1029): inactive
Potency (AS120): inactive
Potency (ATS189): inactive
Potency (ATS95): inactive
Potency (C2A): inactive
Potency (CP185): inactive
Potency (CP191): inactive
Potency (CP192): inactive
Potency (CP194): inactive
Potency (CP201): inactive
Potency (CP203): inactive
Potency (CP211): inactive
